# PubChem BioAssay (Tox21)
# Inconclusive results are not listed. Entries that show only a call come without a potency. Active and inactive are the calls of the source. Calls come from the whole dose curve; as a rule, active = well fitted activation curve with a large enough effect in the signal ratio in the repeat runs (not every such curve was filed as active); inconclusive = weak or mixed curves; inactive = flat fitted curve, though single readings scatter; the % refers to the signal ratio.
# Experiment: qHTS assay to identify small molecule agonists of H2AX (AID 1224845)
# Details: CHO-K1 phospho-H2AX Ser139 HTRF, 3 h; series mostly up to 154 µM; activation (H2AX phosphorylation): at the top concentration
# Description: National Center for Advancing Translational Sciences [NCATS]
# NIH Chemical Genomics Center [NCGC]
# U.S. Environmental Protection Agency [EPA]
# National Institutes of Environmental Health Sciences [NIEHS]
# National Toxicology Program [NTP]
# U.S. Food and Drug Administration [FDA]
# HTRF phospho-H2AX (Ser139) assay (Cisbio Bioassays, US) enables the quantitative detection of the histone variant H2AX when phosphorylated on serine 139. When double-stranded DNA breaks, either by ionizing radiation or endogenous physiological processes, H2AX becomes phosphorylated at Ser139. This phospho-Ser139 serves as a sensitive biomarker for the detection of such breaks, localizing the site of DNA repair. So, HTRF phospho-H2AX Ser139 is a pertinent assay to study genome stability, the cell cycle, DNA repair, and it serves as a biomarker for cancer, and to understand aging. Wild type CHO-K1 cells were used to identify the inducers of Phospho-H2AX Ser 139 from the Tox21 10K compound collections.
# Tox21 Assay Protocol Summary:
# The CHO-K1 cells suspended in culture medium containing 10% FBS were dispensed at 1000 cells/ 3 ul/well in 1536-well white wall/solid bottom plates (Greiner Bio-One North America, NC) using a Multidrop Combi (Thermo Fisher Scientific Inc., Waltham, MA). After the assay plates were incubated at 37C overnight, 23 nl of compounds at 15 concentrations (from 5-48 columns) or positive control (from 1 to 4 columns) were transferred to the assay plates using a Pintool station (Wako, San Diego, CA) into each well resulting in a final DMSO concentration of 0.76%. After 3hr incubation at 37C, 1 uL/well Supplemented Lysis buffer (diluted 100 fold blocking reagent in lysis buffer) (HTRF Phospho-H2A.X (S139) Assay kit from Cisbio US Inc., Bedford, MA) was added using a Flying Reagent Dispenser (FRD) (Aurora Discovery, CA). After 10sec spin at 1000 rpm in a plate centrifuge, the assay plates were incubated at room temperature for 30 min. Then followed by the addition of 1 uL/well detection buffer (containing a mixture of two antibodies, one labeled with cryptate, Anti pH2AX (S139)-K and another labeled with d2, Anti H2AX-d2) using FRD. After incubation at room temperature for 24 hr, the time resolved fluorescence at excitation 320 nm and emissions at 665 nm and 620 nm was measured using an Envision plate reader (PerkinElmer, Waltham, MA).
Structure (SMILES),Potency,activation (H2AX phosphorylation)
O=C(O)c1cc(Oc2ccc(C(F)(F)F)cc2Cl)ccc1[N+](=O)[O-],inactive,
O=P1(NCCCl)OCCCN1CCCl (stereo not given),inactive,
CNC(=O)O/N=C/C(C)(C)S(C)(=O)=O,inactive,
C=C(C)C(=O)OCC(CC)CCCC (stereo not given),,-1.59% (inactive)
N#Cc1cccc(C#N)c1,inactive,
c1ccc2c(c1)CCCC2,inactive,
C=CCN=C=S,inactive,
CC(C)CCCCCCOC(=O)c1ccccc1C(=O)OCCCCCCC(C)C,inactive,
Nc1ccc(N)cc1,,4.23% [at 70.9 µM] (inactive)
Cc1ccc(N=C=O)cc1N=C=O,,-0.0631% (inactive)
Clc1cnc(Oc2ccc(Oc3ncc(Cl)cc3Cl)cc2)c(Cl)c1,,0.145% [at 70.9 µM] (inactive)
CCNc1nc(Cl)nc(NC(C)C)n1,inactive,
OCC(O)CCl (stereo not given),inactive,
COc1nc(NC(C)C)nc(NC(C)C)n1,inactive,
[N-]=[N+]=CC(=O)OC[C@H](N)C(=O)O,inactive,
Nc1ncc([N+](=O)[O-])s1,inactive,
CN(C)C(=O)Nc1cccc(C(F)(F)F)c1,inactive,
CCCOC(=O)c1ccccc1C(=O)OCCC,inactive,
O=[N+]([O-])c1cc([As](=O)(O)O)ccc1O,inactive,
CCSC(=O)N1CCCCCC1,inactive,

Structure (SMILES),Potency,activation (H2AX phosphorylation)
C=CC(=O)OCCCCCC(C)C,inactive,
COP(=S)(OC)SCN1C(=O)c2ccccc2C1=O,,-1.35% (inactive)
OCCCCO,inactive,
O=[N+]([O-])c1ccc(Cl)c(Cl)c1,inactive,
Nc1ccc([As](=O)(O)O)cc1,inactive,
Nc1nc(N)nc(NC2CC2)n1,inactive,
Cc1cc(O)ccc1Cl,inactive,
CNC(=O)O/N=C(\SC)C(=O)N(C)C,inactive,
CC(=O)/C=C/c1ccccc1,inactive,
C=CC#N,inactive,
CC(=O)C1CCOC1=O (stereo not given),inactive,
CCCCC(CC)C(=O)Cl (stereo not given),inactive,
CN1C(=O)CCS(=O)(=O)C1c1ccc(Cl)cc1 (stereo not given),inactive,
Cc1ccccc1N,inactive,
O=C(O)Cc1ccccc1,inactive,
NNc1ccccc1,,-0.362% [at 70.9 µM] (inactive)
Cc1ccc(O)c(C)c1,inactive,
OC[C@@H](O)[C@H]1O[C@@H]2O[C@H](C(Cl)(Cl)Cl)O[C@@H]2[C@H]1O,inactive,
CCOP(=S)(OCC)Oc1ccc([N+](=O)[O-])cc1,inactive,
ClCCOCCCl,inactive,
